Among the data in ChEMBL document CHEMBL3988442, “University of Dundee, Small-Polar-MMV Screening Library” (2021) are Percent Effect values, retold here.

The test has as its target AMP-activated protein kinase, AMPK (Homo sapiens) (UniProt P54646+O43741+P54619+Q9UGJ0+Q9Y478+Q13131+Q9UGI9). In words: AMP-dependent Kinase enzyme assay. An in vitro enzyme assay that detects ADP turnover that is directly proportional to AMPK activity. This uses naive AMPK that is activated during the assay with MK-8722. The class given is functional. Further details: scale not given: direction of the effect not stated beside the values. Conditions: 30 µM.

Take `Cc1cc(NC(C)c2csc(C)n2)n2nc(C)c(C)c2n1` (configuration not stated): the Percent Effect amounted to 10%.

Take `NC(=O)c1ccc(N2CCN(CCCc3cn[nH]c3)CC2)cc1`: the Percent Effect was -7.64%. For `Cc1cn2nc(N(C)C3CCCN(c4cccnn4)C3)sc2n1` (configuration not stated), the Percent Effect amounted to 2.94%. The figure for `NC(=O)C1Cc2ccccc2CN1CCC(=O)N1CCc2ccccc21` (configuration not stated) is -3.92%; for `CNC(=O)[C@@H](C)NC(=O)c1cc(-c2ccc(F)cc2)c(C)s1` it is 2.33%. As for `Cc1cc(C[S+]([O-])Cc2ccccc2F)on1` (configuration not stated), the figure is 6.4%; as for `CN(CCSc1nncn1CC(F)(F)F)c1ccccc1`, 8.89%; as for `Cc1ccccc1-n1ccnc1S(=O)(=O)Cc1nsc(N(C)C)n1`, -1.55%. Consider `CC(Oc1cccc(Cl)c1)C(=O)Nc1cnn(CC(=O)NC2CC2)c1` (configuration not stated), for which the Percent Effect amounted to 1.4%. As for `CN(CCc1ccncc1)CCc1nccs1`, the figure is 1.48%; as for `C[C@@H]1CN(Cc2cc3ccccc3n2C)CC[C@@]1(O)C1CC1`, 14.8%; as for `c1csc(N2CCCN(c3ncnc4sccc34)CC2)n1`, 21.9%. As for `Cc1csc(CCNC(=O)N2CCC(C(N)=O)CC2)n1`, the figure is -10.8%; as for `CCN(CC)S(=O)(=O)CC(=O)Nc1ccsc1`, 2.3%.

`CCn1c(C2CCCN2Cc2noc(C(C)(C)C)n2)nc2ccccc21` (configuration not stated): the Percent Effect was 13.4%.

As for `N#CC1COCCN1C(=O)c1ccc2cc[nH]c2c1` (configuration not stated), the Percent Effect was found to be 6.24%. Regarding `O=C1OCCCN1Cc1nc(-c2ccncc2)no1`, the Percent Effect is -2.07%. The figure for `CN(CCn1cncc1-c1cnc(N2CCOCC2)nc1)C1CCCC1` is 12.2%; for `CSCCC(NC(N)=O)C(=O)Nc1ccc(-n2cccn2)nc1` (configuration not stated) it is -9.12%; for `NC(=O)c1csc(N2C[C@@H](CN3CCCCC3)[C@@H](CO)C2)n1` it is -3.06%.

Turning to `Cc1cc(C)c2[nH]c(C(=O)NCCN3CCNC3=O)c(C)c2c1`, the Percent Effect was determined as 11.1%. On to `O=C(O)[C@H]1C[C@H](C(=O)NCc2ccncc2)CN(CCC(F)(F)F)C1`, for which the Percent Effect is -2.07%. As for `Cc1nnc(CN(C)CC(=O)N2CCCC(C(F)(F)F)C2)n1C` (configuration not stated), the figure is 14.3%. For the molecule `CN(CCNC(=O)Nc1nccs1)Cc1ccc(F)cc1`, the Percent Effect is -0.57%. As for `CSc1nccc(N2CCC(NCc3nc(C)cc(C)n3)CC2)n1`, the figure is 7.66%; as for `CC(c1ccc(F)cc1F)N1CCN(CCC(=O)O)CC1` (configuration not stated), 8.21%. The figure for `COc1ccc(-c2cnc(CN(CC(N)=O)C3CCCC3)o2)cc1` is -2.59%.

With `O=C(NCc1cccnc1N1CCCCC1)c1ccc2[nH]nnc2c1`, the Percent Effect is -9.59%. As for `CSc1ccc(C(=O)C2CCCN(C(=O)CCn3cncn3)C2)cc1` (configuration not stated), the figure is 10.4%. As for `CCn1ncc(CN2CCC(c3ncc(Cl)cc3S(C)(=O)=O)CC2)c1C`, the figure is 6.21%. For the molecule `O=C(NCCc1ccncc1)c1cccc(S(=O)(=O)NC2CC2)c1`, the Percent Effect was -4.52%.

As to `CCNC(=O)[C@@H]1C[C@@H](N)CN1C(=O)c1cc2ccccc2[nH]1`, the Percent Effect came out at 8.12%.

Turning to `CCc1nnc(CN2CCc3ccc(S(N)(=O)=O)cc32)o1`, the Percent Effect was 5.08%. With `Cc1nc[nH]c1CN1CCC(C2CCN(CCc3ccccc3)C2)CC1` (configuration not stated), the Percent Effect is -0.168%. `CNC(=O)C1CCCN(C(=O)c2cncs2)C1` (configuration not stated): the Percent Effect stood at 4.55%. Turning to `CN1CCC(Nc2cc(Cl)ccc2OCC(F)(F)F)C1=O` (configuration not stated), the Percent Effect was -5.49%. As for `CC(NC(=O)N1CCCN(CC(F)F)CC1)c1ccco1` (configuration not stated), the Percent Effect is -1.66%. Turning to `CCN(Cc1ccc(N(C)C)cc1)S(=O)(=O)c1cc(Br)ccc1OC`, the Percent Effect is -8.72%. As for `COCCN(Cc1cnn(C)c1)c1nc2c(s1)c(C)nn2C`, the figure is -0.701%; as for `Cc1ccccc1C(NC(=O)CCCS(C)(=O)=O)C(C)(C)C` (configuration not stated), 7.1%. On to `CC(C)N(C)S(=O)(=O)c1ccc2c(c1)CCN(C(=O)c1cnccn1)C2`, for which the Percent Effect is 0.361%. The figure for `CCC(CNC(=O)c1cccc(S(=O)(=O)NC)c1)N1CCCC1` (configuration not stated) is 0.599%; for `O=C(Cn1cc(I)cn1)N1CCNC1=O` it is 0.6%.

Regarding `CC(NC(=O)c1ccc2c(c1)COC2)c1cccc(N2CCOC2=O)c1` (configuration not stated), the Percent Effect came to 5.03%. As to `CN(Cc1nnnn1C1CC1)CC1COc2ccccc2O1` (configuration not stated), the Percent Effect was determined as 4.32%.

Take `O=C1CCCCN1Cc1cccc(OC(F)F)c1`: the Percent Effect came out at 11.1%. For `COc1ccccc1OC(C)CNC(=O)c1cnc[nH]1` (configuration not stated), the Percent Effect was 0.827%. Turning to `CCN(C)C[C@@H]1CN(C(=O)c2cc(C(F)(F)F)n[nH]2)C[C@@H]1CO`, the Percent Effect came to 7.62%. Take `CC1(C)CC1(C(=O)N1CC(c2cccnc2)C1)c1ccc(F)cc1` (configuration not stated): the Percent Effect is 3.87%. The figure for `Cc1cnn(C2CN(CC(O)COc3ccc(C#N)cc3)C2)c1` (configuration not stated) is -78.4%; for `Cn1cc(S(=O)(=O)N(Cc2ccc(F)cc2F)C2CC2)cc1C(N)=O` it is 3.23%; for `O=C1OC2(CCN(CC3CCCO3)CC2)CN1CCc1ccccc1` (configuration not stated) it is -11.7%. The figure for `O=C(CCn1cnnn1)N1CCCC(CO)(CCc2ccccc2)C1` (configuration not stated) is 6.31%; for `CCC(C)(CC(=O)OC)NCc1c(C)noc1C` (configuration not stated) it is 4.75%.

As to `CCOc1ccc(Oc2cc(CN)ccn2)cc1`, the Percent Effect is -43.1%. Consider `CC(C(=O)Nc1nccs1)N(C)Cc1cccc(C#N)c1` (configuration not stated), for which the Percent Effect was 8.51%. Turning to `Cc1cc(Oc2ccc(NC(=O)C3CC3)cc2)cc(C2CCNCC2)n1`, the Percent Effect is -9.8%. As for `COC(=O)c1cccc(S(=O)(=O)NCC(c2ccco2)N2CCCC2)c1` (configuration not stated), the figure is -6.45%. As for `Fc1ccc(N2CCN(CCCc3cn[nH]c3)CC2)cc1`, the figure is 3.93%; as for `O=C(Cn1ccc2ncccc2c1=O)N1CCSCC1`, -4.34%. As for `COc1cnc(N2CCN(C)CC2)nc1-c1ccnn1C`, the figure is 0.474%. Consider `Cc1c(C(=O)N(C)c2ccccc2)cccc1N(C)S(C)(=O)=O`, for which the Percent Effect was found to be 12%. The figure for `CCC(C)C(=O)N(C)Cc1cc(F)ccc1N1CCC(OC)CC1` (configuration not stated) is 8.71%. Regarding `CCc1nnc(CNC(=O)CCC2CCCN(C)C2)s1` (configuration not stated), the Percent Effect was -1.32%. As for `COc1ccc(N2CCN(Cc3nc(CSC)no3)CC2=O)cc1`, the figure is 1.27%; as for `CCOC(=O)C1(O)CCN(C(=O)Nc2ccc(CC)cc2)CC1`, 0.524%.

As for `Cc1ncn(CCNC(=O)Nc2ccccc2)c(=O)c1C`, the Percent Effect is -8.41%. As to `O=C(NCc1ccccn1)c1cc2n(n1)CCNC2`, the Percent Effect stood at 11.8%. Regarding `COC(=O)C1CN(Cc2ccn(-c3ccc(F)cc3)n2)C[C@@H](C)O1` (some centres not stated), the Percent Effect was -6.96%.

Take `CCc1cnc(C(C)NC(=O)N2CCCN(CC(F)F)CC2)s1` (configuration not stated): the Percent Effect was -2.53%. The figure for `COC(=O)c1ccc(Cn2cccc(C(F)(F)F)c2=O)c(OC)c1` is 6.82%.

For `Cc1cc(C)c(C(=O)N(C)CCN(C)C(=O)c2[nH]c(C)cc2C)[nH]1`, the Percent Effect was -2.87%. With `COc1nccc(N2CC[C@H](N3CCOCC3)[C@H](CCCO)C2)c1C#N`, the Percent Effect is -3.46%.

For `O=C1CC2(CCCC2)CC(=O)N1CCn1cnnc1`, the Percent Effect is 5.88%.

With `COCC(C)(O)CNC(=O)c1cc(-c2cc(OC)ccc2OC)nn1C` (configuration not stated), the Percent Effect came out at 1.19%.

For `COCc1ncc(CN2CCC3(CCNC(=O)CC3)CC2)cn1`, the Percent Effect worked out at 0.0611%.

As to `CCc1c(C)nn2c(O)cc(C3CCN(C(=O)c4cnn(C)c4)C3)nc12` (configuration not stated), the Percent Effect was 5.68%.

On to `O=C(CCN1CCCCO1)N1CC[C@H](O)[C@@H](O)C1`, for which the Percent Effect was -7.38%. The figure for `CSc1ccc(NC(=O)Cn2cc(N)cn2)cc1` is -79.3%. The figure for `CCn1ncnc1C1CC(=O)NCc2nc(N3CCCC3)sc21` (configuration not stated) is -10.2%; for `Cc1cc(CN(CC(N)=O)CC(C)C)on1` it is -2.52%; for `CC(=O)N1CC(c2ccnc(Nc3nccs3)n2)C1` it is 1.83%. As for `OC1CCN(C2CCN(c3ccc(Cn4ccnc4)cn3)CC2)CC1`, the figure is -3.24%; as for `COc1ccc2c(c1)CCCC2CC(=O)NCC(C)(C)C(=O)O` (configuration not stated), 0.926%; as for `CSCC(C)(O)CNS(=O)(=O)c1ccc(F)cc1` (configuration not stated), -4.97%. As for `CSCCC(NC(=O)c1ccccc1)C(=O)N(C)Cc1ccsc1` (configuration not stated), the Percent Effect is -4.15%. The figure for `CNS(=O)(=O)CC(=O)N(C1CC1)C1Cc2ccccc2C1` is -3.11%; for `CC(c1ccncn1)N(C)S(=O)(=O)NCc1ccccc1` (configuration not stated) it is -13.5%; for `Cc1nc(N)cc(NCc2csc(N(C)C)n2)n1` it is -14.5%. `Fc1cccc(CN2CCC[C@@H](Cn3nnc(-c4ccccn4)n3)C2)c1`: the Percent Effect is 10.2%. For `CCC(O)CN1CCN(C(=O)CCSC)CC1` (configuration not stated), the Percent Effect was -2.43%.

As for `CNC(=O)c1cccnc1NCc1ccc(-n2cccn2)cc1`, the Percent Effect was -0.487%. With `CN(CCSc1nncn1C(C)(C)C)c1ccccc1`, the Percent Effect amounted to 16.1%.

As for `CCCNC(=O)c1cnc2n1CCCC2`, the Percent Effect was determined as 0.00547%.

On to `Cc1sc(C(=O)NS(C)(=O)=O)cc1-c1ccc(F)cc1`, for which the Percent Effect was -4.08%. The figure for `CCN1CCN(c2ncnc3c2CCN(C(=O)C2CC2)C3)CC1` is -7.12%; for `O=C(Cn1cnc2ccsc2c1=O)c1ccc2c(c1)OCCO2` it is -4.28%. As for `Cc1ccc(NC(=O)CN[C@H](C(N)=O)C(C)C)cc1F`, the figure is -14.9%. With `N#Cc1ccc(NCc2cccnc2N2CCC(C(N)=O)CC2)cn1`, the Percent Effect was found to be 2.13%.

Take `CS(=O)(=O)N1CC[C@]2(O)CCN(c3ccnc(N)n3)C[C@@H]2C1`: the Percent Effect is -13.7%. Consider `COc1ccc(N2CCC(NC(=O)c3sccc3C)CC2)cc1`, for which the Percent Effect was -1.46%. The figure for `CN(Cc1nc2ccccc2[nH]1)C(=O)CN(C)c1ccccc1` is -1.06%; for `Cc1nnc(SCCCNc2cc(C3CC3)ncn2)s1` it is 15.2%; for `CN(C)CC(O)Cn1cc(NCc2ccc(Br)cc2)cn1` (configuration not stated) it is -39.9%.

As to `CCCn1nnnc1COC(=O)C1Cc2cc(Cl)ccc2O1` (configuration not stated), the Percent Effect came out at 6.63%. For `CCc1nc(NC(=O)Cc2csc(-c3nnc[nH]3)n2)sc1C`, the Percent Effect was 3.13%. As for `CN1CCOC(CNCC(=O)NCCc2ccc3c(c2)OCCO3)C1` (configuration not stated), the figure is -5.82%. As for `COc1cccc(CNC(=O)C(C)N2CC(n3nc(C)cc3C)C2)c1` (configuration not stated), the figure is 0.116%; as for `Cc1cc(C(=O)NC(C)Cc2ccccc2Cl)n(C)n1` (configuration not stated), 7.6%; as for `COc1ccccc1CN(Cc1nc(Cc2ccccc2)no1)C1CC1`, 12.8%.

Take `CCOCCC(=O)Nc1cccc(Cl)c1COC`: the Percent Effect is -0.185%. Consider `CN(CC1(CO)CCCC1)c1nc2c(c(=O)[nH]1)Cc1ccccc1OC2`, for which the Percent Effect came out at 6.29%.
